Assay results: PubChem BioAssay
The source made the active and inactive calls.

How the values were obtained:
[1] = small molecules captured by biotinylated probe aFSTL3 – biochemical, small-molecule microarray, fluorescence 635/667, stem cell growth factor project, primary screen (AID 1064); conditions: higher = more signal;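 further: measures binding of the biotinylated anti-FSTL3 antibody to printed compounds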
[2] = binders from COS7 lysate, DM2A8 probe, primary screen, torsin A project, cell lysate, small-molecule microarray, fluorescence 635/667 (AID 1065); conditions: higher = more signal, COS7 lysate expressing mutant human TOR1A
[3] = small molecules captured by biotinylated probe aFGF2 – biochemical, small-molecule microarray, fluorescence 635/667, stem cell growth factor project, primary screen (AID 1067); conditions: higher = more signal;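 further: measures binding of biotinylated aFGF2 protein to printed compounds on slides; z-score merges feature fluorescence and signal-to-noise across triplicate slides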
[4] = small molecules captured by biotinylated probe aFGF10 – biochemical, small-molecule microarray, fluorescence 635/667, stem cell growth factor project, primary screen (AID 1071); conditions: higher = more signal;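 further: score merges 667 nm spot intensity and signal to noise from triplicate slides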
[5] = molecular target: Neurogenic locus notch homolog protein 2 (Homo sapiens) (UniProt Q04721); experiment: small molecules binding Notch2 protein – biochemical, small-molecule microarray, 635 nm fluorescence, stem cell growth factors, primary screen (AID 1073); conditions: higher = more signal
Chain of Neurogenic locus notch homolog protein 2 (Homo sapiens) (Q04721 whole entry, looked up, canonical isoform): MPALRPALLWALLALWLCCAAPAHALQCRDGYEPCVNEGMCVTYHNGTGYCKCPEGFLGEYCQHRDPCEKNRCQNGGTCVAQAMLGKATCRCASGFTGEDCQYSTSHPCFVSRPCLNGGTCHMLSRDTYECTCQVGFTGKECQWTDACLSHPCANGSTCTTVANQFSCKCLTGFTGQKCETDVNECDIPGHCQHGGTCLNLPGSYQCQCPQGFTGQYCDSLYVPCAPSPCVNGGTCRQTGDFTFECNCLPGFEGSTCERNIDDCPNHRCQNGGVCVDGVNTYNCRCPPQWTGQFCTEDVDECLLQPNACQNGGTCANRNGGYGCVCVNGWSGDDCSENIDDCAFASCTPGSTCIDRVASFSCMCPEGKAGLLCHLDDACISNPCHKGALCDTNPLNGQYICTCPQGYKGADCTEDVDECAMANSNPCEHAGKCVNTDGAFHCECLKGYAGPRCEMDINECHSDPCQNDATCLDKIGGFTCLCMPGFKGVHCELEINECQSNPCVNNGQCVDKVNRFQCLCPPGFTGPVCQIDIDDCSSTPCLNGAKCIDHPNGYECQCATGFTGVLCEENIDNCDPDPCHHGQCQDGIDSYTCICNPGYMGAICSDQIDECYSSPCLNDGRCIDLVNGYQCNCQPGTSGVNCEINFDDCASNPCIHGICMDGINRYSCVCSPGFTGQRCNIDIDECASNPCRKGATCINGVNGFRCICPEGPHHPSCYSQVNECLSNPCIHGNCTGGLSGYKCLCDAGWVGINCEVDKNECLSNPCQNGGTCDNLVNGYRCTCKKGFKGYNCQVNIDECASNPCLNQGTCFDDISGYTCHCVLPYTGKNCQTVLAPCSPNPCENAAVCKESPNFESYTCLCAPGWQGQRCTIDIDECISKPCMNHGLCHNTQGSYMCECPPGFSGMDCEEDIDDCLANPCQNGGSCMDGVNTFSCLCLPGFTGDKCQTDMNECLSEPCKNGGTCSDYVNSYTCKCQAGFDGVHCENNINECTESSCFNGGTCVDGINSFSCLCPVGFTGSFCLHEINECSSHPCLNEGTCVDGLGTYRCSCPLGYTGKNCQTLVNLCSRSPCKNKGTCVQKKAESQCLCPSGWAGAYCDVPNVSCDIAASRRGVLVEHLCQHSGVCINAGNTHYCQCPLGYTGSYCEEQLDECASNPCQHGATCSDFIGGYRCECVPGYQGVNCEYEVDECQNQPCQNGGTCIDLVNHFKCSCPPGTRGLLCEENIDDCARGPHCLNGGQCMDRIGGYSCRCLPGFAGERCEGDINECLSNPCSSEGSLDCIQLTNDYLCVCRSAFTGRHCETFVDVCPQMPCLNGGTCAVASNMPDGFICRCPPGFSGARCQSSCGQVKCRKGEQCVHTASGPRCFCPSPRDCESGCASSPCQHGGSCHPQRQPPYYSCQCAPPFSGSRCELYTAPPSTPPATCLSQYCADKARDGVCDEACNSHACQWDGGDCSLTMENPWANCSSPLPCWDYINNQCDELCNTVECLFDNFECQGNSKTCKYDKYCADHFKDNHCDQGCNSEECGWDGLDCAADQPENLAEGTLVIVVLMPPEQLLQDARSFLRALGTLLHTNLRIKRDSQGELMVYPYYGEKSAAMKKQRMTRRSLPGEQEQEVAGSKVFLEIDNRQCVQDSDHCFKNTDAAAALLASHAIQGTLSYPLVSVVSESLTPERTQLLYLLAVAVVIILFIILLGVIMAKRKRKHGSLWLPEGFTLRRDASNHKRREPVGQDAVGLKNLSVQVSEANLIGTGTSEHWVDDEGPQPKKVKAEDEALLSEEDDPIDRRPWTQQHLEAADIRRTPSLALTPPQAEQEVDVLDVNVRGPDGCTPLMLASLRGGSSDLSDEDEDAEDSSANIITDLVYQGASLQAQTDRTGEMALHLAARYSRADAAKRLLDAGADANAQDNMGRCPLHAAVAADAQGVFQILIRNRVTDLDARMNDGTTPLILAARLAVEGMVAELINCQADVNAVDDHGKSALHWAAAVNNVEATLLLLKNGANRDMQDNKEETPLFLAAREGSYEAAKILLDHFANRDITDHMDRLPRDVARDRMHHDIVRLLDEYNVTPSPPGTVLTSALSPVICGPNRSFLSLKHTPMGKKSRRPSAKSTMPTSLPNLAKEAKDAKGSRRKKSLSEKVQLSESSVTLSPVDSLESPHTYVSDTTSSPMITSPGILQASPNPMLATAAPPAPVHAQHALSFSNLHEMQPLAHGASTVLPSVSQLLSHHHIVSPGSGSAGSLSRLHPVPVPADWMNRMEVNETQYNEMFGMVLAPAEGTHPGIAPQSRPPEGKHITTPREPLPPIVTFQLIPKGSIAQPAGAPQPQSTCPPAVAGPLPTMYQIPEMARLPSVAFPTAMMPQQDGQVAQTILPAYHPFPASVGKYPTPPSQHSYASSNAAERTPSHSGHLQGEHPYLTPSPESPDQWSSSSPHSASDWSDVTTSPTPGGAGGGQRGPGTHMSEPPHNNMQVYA

[6] = molecular target: Pro-neuregulin-1, membrane-bound isoform (Homo sapiens) (UniProt Q02297); experiment: small molecules binding neuregulin-1 protein – biochemical, small-molecule microarray, fluorescence 635/667, psychiatric disease protein project, primary screen (AID 1075); conditions: NRG1 binding, 635 nm fluorescence, higher = more signal;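 further: score combines 667 nm spot fluorescence with signal to noise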
Chain of Pro-neuregulin-1, membrane-bound isoform (Homo sapiens) (Q02297 whole entry, looked up, the tested form may be a part, canonical isoform): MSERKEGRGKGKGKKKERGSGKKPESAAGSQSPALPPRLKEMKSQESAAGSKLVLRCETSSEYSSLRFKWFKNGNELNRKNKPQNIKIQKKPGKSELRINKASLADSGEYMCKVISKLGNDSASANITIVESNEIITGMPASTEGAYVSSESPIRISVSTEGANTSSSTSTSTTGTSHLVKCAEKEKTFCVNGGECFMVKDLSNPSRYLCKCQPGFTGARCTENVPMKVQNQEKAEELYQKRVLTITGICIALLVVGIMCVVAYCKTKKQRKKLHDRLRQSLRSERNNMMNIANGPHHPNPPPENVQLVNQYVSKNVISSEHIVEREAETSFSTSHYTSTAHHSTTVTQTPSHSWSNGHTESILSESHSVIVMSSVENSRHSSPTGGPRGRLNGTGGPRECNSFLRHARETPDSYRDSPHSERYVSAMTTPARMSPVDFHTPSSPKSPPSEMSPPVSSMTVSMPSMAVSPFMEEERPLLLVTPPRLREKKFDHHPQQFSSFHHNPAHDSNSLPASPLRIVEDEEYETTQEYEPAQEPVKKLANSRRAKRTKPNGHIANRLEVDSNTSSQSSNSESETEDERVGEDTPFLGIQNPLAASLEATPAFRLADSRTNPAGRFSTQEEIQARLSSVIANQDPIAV

[7] = system: Neuregulin-1 EGF-like domain; experiment: small molecules binding NRG1 EGF domain – biochemical, small-molecule microarray, 635 nm fluorescence, primary screen (AID 1081); conditions: higher = more signal;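 further: binding of the protein to compounds printed on small-molecule microarray slides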
[8] = FRG1 expression reporter modulators in myotubes – cell-based, C2C12 myotubes, firefly/Renilla luciferase, luminescence, FRG1 inhibition for FSHD, primary screen (AID 1084); conditions: FRG1 promoter luciferase, higher = more signal, called active from +8 up or from −8 down
[9] = small molecules captured by biotinylated probe aFST – biochemical, small-molecule microarray, fluorescence 635/667, stem cell growth factor project, primary screen (AID 1086); conditions: higher = more signal;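 further: score merges 667 nm fluorescence with signal-to-noise of each printed compound spot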
[10] = binders of probe aHhip on microarray, primary screen, stem cell growth factor project, biochemical, small-molecule microarray, fluorescence 635/667 (AID 1087); conditions: higher = more signal;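 further: score merges spot fluorescence at 667nm with spot signal to noise ratio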

SMILES | composite z-score [1] | composite z-score [2] | composite z-score [3] | composite z-score [4] | composite z-score [5] | composite z-score [6] | composite z-score [7] | z-score [8] | composite z-score [9] | composite z-score [10]
COCCOC(=O)N1C(=O)[C@@]2(c3cc(C#CCNC(N)=O)ccc31)[C@H](c1ccc(O)cc1)N1[C@H](c3ccccc3)[C@H](c3ccccc3)OC(=O)[C@H]1[C@@H]2C(=O)N1CCCCCCC1 | 0.282 | 0.384 | -0.0022 | 0.646 | 1.1 | 0.523 | 1.07 | -0.199 (inactive) | 1.2 | -0.0491
CCN1C(=O)[C@H]2[C@H]3[C@H](O)C=CC(=O)[C@@H]3CC[C@H]2C1=O | -0.456 | 0.236 | -0.0744 | 0.393 | 0.602 | -0.132 | 0.226 | 0.669 (inactive) | 0.243 | 0.312
O=C(NN=C1C[C@@H](O)[C@@H](O)[C@@H]2[C@@H]3C(=O)N(c4cccc(Oc5ccccc5)c4)C(=O)[C@@H]3CC[C@H]12)OCc1ccccc1 | -0.0678 | 0.249 | -0.101 | 0.0108 | 0.176 | 0.301 | -0.533 | 0.723 (inactive) | 0.182 | -0.249
CO[C@@H]1COC(=O)CC=C[C@@H](C)[C@H](OC)COC(=O)[C@H](COCc2ccccc2)NC(=O)CC=C[C@H]1C | 0.0122 | 0.843 | -0.0775 | -0.0228 | -0.0992 | -0.673 | -0.831 | -0.886 (inactive) | -0.455 | -0.0618
COC(=O)C1=C(C)[C@@H](O)[C@@H](C)[C@H](c2c(OC)c(OC)c(C)c(OC)c2OC)O1 | -0.511 | 0.487 | -0.131 | 0.166 | 0.239 | -0.412 | 0.0778 | -0.298 (inactive) | 0.0017 | -0.0645
C=CCNC(=O)[C@H]1[C@@H]2C(=O)O[C@@H](c3ccccc3)[C@@H](c3ccccc3)N2[C@@H](c2ccc(O)cc2)[C@]12C(=O)N(C(=O)OCCOC)c1ccc(C#CC3=CCCCC3)cc12 | 0.484 | 1.24 | 0.008 | 0.72 | 1.05 | 2.03 | 1.06 | -0.829 (inactive) | 2.01 | 1.75
CC1CC/C=C\[C@H]2OC34C=CCN(C(C)C)C(=O)[C@H]3N(CCCO)C(=O)[C@@H]4C2C(=O)O1 (stereo not given in full) | 0.456 | 1.1 | -0.175 | 0.245 | -0.673 | 1.19 | 0.866 | -0.345 (inactive) | -0.5 | 0.214
C[C@@H]1C=CCC(=O)OC[C@H](C)C(=O)N2CCC[C@H]2C(=O)OC1 | -0.586 | 2.45 | -0.178 | 0.349 | 0.285 | -0.824 | 1.04 | 0.465 (inactive) | 0.165 | -0.0296
COc1ccc(COC(=O)NN=C2C[C@@H](O)[C@@H](O)[C@@H]3[C@@H]4C(=O)N(Cc5ccc6c(c5)OCO6)C(=O)[C@@H]4CC[C@@H]23)cc1 | 1.58 | 0.43 | 0.0203 | -0.0669 | -0.732 | -0.424 | 0.146 | -0.918 (inactive) | 1.18 | 0.0722
CCc1cccc(NC(=O)O[C@H]2[C@H](OC(=O)Nc3ccc4c(c3)OCO4)[C@@H](OC(=O)Nc3ccc4c(c3)OCO4)[C@@H](OC)O[C@@H]2CO)c1 | -0.263 | 1.45 | 0.225 | 1 | 1.49 | -0.396 | 1.25 | 8.02 (active) | 0.507 | -0.15
O=C1[C@H]2[C@H]3[C@H](O)[C@H](O)CC(=NOCc4ccccc4)[C@@H]3CC[C@H]2C(=O)N1C1CCCCC1 | -0.116 | 0.487 | -0.098 | 0.292 | 0.0141 | 1.1 | 0.564 | 0.32 (inactive) | 0.0422 | 0.0024
Cc1cc(C)c(-c2cc([C@H](C)ON=C3[C@H]4CCn5c(=O)n(-c6ccccc6)c(=O)n5[C@H]4[C@H](O)[C@@H]4O[C@H]34)on2)c(C)c1 | -0.437 | 1.55 | 0.0168 | 0.481 | 0.471 | 0.463 | 0.0257 | -0.793 (inactive) | 0.484 | 0.0024
O=C1[C@H]2[C@H]3[C@H](O)[C@H](O)CC(=NO[C@@H]4O[C@H](CO)[C@@H](O)[C@H](O)[C@H]4O)[C@@H]3CC[C@H]2C(=O)N1Cc1ccc2c(c1)OCO2 | -0.401 | -0.271 | -0.166 | 0.112 | 0.737 | 0.542 | 0.974 | 0.118 (inactive) | 0.181 | -0.201
O=C1CCCC=C1C(O)CCOCc1ccccc1 (stereo not given) | -0.149 | 0.858 | -0.0753 | 0.0674 | -0.175 | -0.573 | 0.28 | 1.58 (inactive) | -0.0364 | -0.236
CC(CCC(=O)OC[C@H]1O[C@H](C#Cc2ccccc2)C=C[C@@H]1Oc1ccc(C)cc1)=NOC[C@@H](O)COCc1ccco1 | 0.348 | -2.21 | 0.0388 | -3.02 | -2.5 | -0.837 | -0.295 | -0.948 (inactive) | -1.94 | -0.389
COC(=O)C1=CCC(c2cccc(Cl)c2)O1 (stereo not given) | 0.005 | -0.0992 | -0.0901 | 0.0994 | -0.104 | 1.25 | 0.584 | -0.912 (inactive) | -0.0195 | 0.0749
C=CC[C@@H]1C=C[C@H](ON=Cc2ccc(C(=O)N3[C@H](c4ccc(C)cc4)[C@@H](C)CC[C@H]3C(=O)OC)cc2)[C@@H](CO)O1 | -0.482 | 0.835 | -0.0687 | 0.304 | 0.842 | 0.0373 | 0.586 | 0.274 (inactive) | 0.108 | -0.0994
O=C1[C@H]2[C@H]3[C@H](O)[C@H](O)CC(=NOC[C@@H](O)COCc4ccco4)[C@H]3CC[C@H]2C(=O)N1Cc1ccc2c(c1)OCO2 | -0.707 | 1.73 | -0.204 | -0.143 | -0.282 | -0.621 | 0.561 | 0.316 (inactive) | -0.3 | -0.44
CO[C@@H]1COC(=O)CC=C[C@@H](C)[C@@H]2C=C[C@H](O)[C@@H](COC(=O)[C@H](C)NC(=O)CC=C[C@H]1C)O2 | -0.556 | 0.977 | -0.15 | 0.321 | 0.268 | -0.497 | 0.849 | 0.361 (inactive) | 0.277 | 0.351
COCCOC(=O)N1C(=O)[C@@]2(c3cc(C#Cc4ccc(OC)cc4)ccc31)[C@H](c1ccc(O)cc1)N1[C@H](c3ccccc3)[C@H](c3ccccc3)OC(=O)[C@H]1[C@@H]2C(N)=O | -0.513 | 0.258 | -0.031 | 0.602 | 1.35 | 1.17 | 1.26 | 0.497 (inactive) | 0.674 | 0.291
Cn1c(=O)n2n(c1=O)[C@H]1[C@H](O)[C@@H]3O[C@@H]3C(=NOC[C@@H](O)COCc3ccco3)[C@H]1CC2 | -0.319 | 0.614 | -0.0538 | 0.296 | 0.515 | -0.218 | 0.276 | -0.532 (inactive) | 0.0036 | 0.0373
O=C1C[C@]2(c3ccc([N+](=O)[O-])cc3)C(=O)N(CCN3CCOCC3)c3cc(CO)ccc3[C@H]2N1CC12CC3CC(CC(C3)C1)C2 | -0.0111 | -0.624 | -0.103 | -0.164 | -0.35 | 1.38 | -0.273 | 0.103 (inactive) | 0.337 | 0.312
Cc1cc2c(nc1C)CCCN2CC(C)ON=C1[C@H]2CCn3c(=O)n(-c4ccccc4)c(=O)n3[C@H]2[C@H](O)[C@@H]2O[C@H]12 (stereo not given in full) | -0.335 | 0.533 | 0.0477 | 0.73 | 0.36 | 0.0785 | 1.1 | -0.325 (inactive) | 0.265 | -0.194
COC(=O)[C@@H]1CCCN1C(=O)[C@@H](C)CO | -0.527 | 0.431 | -0.137 | 0.467 | 0.693 | 0.346 | 1.03 | 1.66 (inactive) | 0.162 | 0.154
COc1ccc(COC(=O)NN=C2C[C@@H](O)[C@@H](O)[C@@H]3[C@@H]4C(=O)N(c5ccc(F)cc5F)C(=O)[C@@H]4CC[C@@H]23)cc1 | 0.827 | 0.515 | -0.0342 | -0.299 | -0.392 | 0.0565 | -1.13 | -0.138 (inactive) | 0.562 | 0.168
CC(=O)OC[C@H]1O[C@H](CCON=C[C@@H](C)[C@H](OCc2ccccc2)C(C)C)C=C[C@@H]1OC(C)=O | -0.567 | 0.57 | -0.101 | 0.114 | -0.113 | -0.114 | -0.339 | 0.447 (inactive) | 0.0538 | 0.312
